Data from ChEMBL document CHEMBL3988442, “University of Dundee, Small-Polar-MMV Screening Library” (2021).
Among all 38,000 compounds or so, about 1,200 (3.2%) showed an effect of 50% or more. The median lay at about -58%. Many of the other results were omitted from the sample, so strong results are more common in it than they were.

system: Plasmodium falciparum; assay: Calibr Malaria Delayed Death Assay SOP; format: functional, organism-based; design: scale not given: in the data most compounds retested in dose-response had high values; conditions: concentration 4.99e-06 (unit not given; other assays of the set use mol/L)

In order of rising “Percent Effect” value:
1. COc1cccc(-c2cc(C(=O)NCCCn3cnnc3)[nH]n2)c1  -185.9%
2. OC(CNc1ncnc2c1CCNCC2)C(F)(F)F (stereo unspecified)  -185.3%
3. OC1=C2C(=Nc3n[nH]c(O)c3C2c2ccccc2Cl)CCC1 (stereo unspecified)  -169.8%
4. Cc1occc1CNc1ncccc1S(N)(=O)=O  -160.3%
5. CCNc1ncc2c(n1)CN(c1ccc(C)c(C)c1)C2=O  -153.3%
6. O=C(NCCN1CCOCC1)C1=NOC2(CCN(Cc3nccs3)C2)C1 (stereo unspecified)  -143.8%
7. CCS(=O)(=O)N1CCC2(CC1)c1ncc(-c3cccnc3)n1CCN2C  -142.7%
8. c1coc(CN2CCn3c(nc4ccccc43)C2)c1  -138.4%
9. COCCN1CCC(CNCc2c[nH]nc2C(C)(C)C)CC1  -136.4%
10. Cc1nc2c(c(NCC(O)C(F)(F)F)n1)CCNCC2 (stereo unspecified)  -130.8%
11. O=C(CNC(=O)C1(c2ccc(F)cc2F)CCC1)Nc1cccnc1  -130.4%
12. Cc1ccc(S(=O)(=O)Nc2ccc(C)c(C(=O)O)c2)s1  -129.6%
13. CCn1ncnc1C(C)Nc1cc(C2CC2)ncn1 (stereo unspecified)  -128.7%
14. O=C1N(Cc2ccc(F)c(F)c2)CCCC1(O)CNCc1ncc[nH]1 (stereo unspecified)  -127.8%
15. NC(=O)c1ccc(CN2CCC(N3CCCC3)CC2)cc1  -126.8%
16. CSCc1cc(C(=O)NC2(C#N)CC2)ccc1F  -114.4%
17. CCCn1nnc(NCc2cc(Br)cc(Br)c2OC)n1  -108.1%
18. CCN1CCn2c(-c3cccc(F)c3)cnc2C12CCN(C(C)=O)CC2.O=C(O)C(F)(F)F  -93.41%
19. Cc1cc(C)n(C2CN(CC(=O)NC3CCS(=O)(=O)C3)C2)n1 (stereo unspecified)  -92.21%
20. CC(C)n1cnnc1CN(C)C(=O)Cn1ccc2ccccc2c1=O  -90.48%
21. Cc1cccc(CN2C(=O)CO[C@@H]3CN(Cc4cnn(C)c4)C[C@H]32)c1.O=C(O)C(F)(F)F.O=C(O)C(F)(F)F  -89.5%
22. Cc1noc(CN2CCCC(Cn3nc(C)nc3C)C2)n1 (stereo unspecified)  -86.57%
23. CC(C)COC(=O)N1[C@@H](c2ccco2)[C@@H](CO)C[C@]12CCCCNC2=O  -86.33%
24. CN1CCn2c(-c3cnn(C)c3)cnc2C12CCN(CC1CC1)CC2.O=C(O)C(F)(F)F.O=C(O)C(F)(F)F.O=C(O)C(F)(F)F  -83.71%
25. CNC(=O)N1CCC2(CC1)c1ncc(-c3cccc(F)c3)n1CCN2C.O=C(O)C(F)(F)F  -80.59%
26. Cc1nn(C)c(Oc2ccccc2)c1CNC1CCOc2ccccc21 (stereo unspecified)  -79.66%
27. O=C(CN1CCCC(Cn2cncn2)C1)NCCc1cccs1 (stereo unspecified)  -76.44%
28. CCc1cc(CNC(=O)N2Cc3ccccc3N(C)CC2C)on1 (stereo unspecified)  -73.36%
29. Cc1cccc(N2CCOCC3(C2)CN(c2cncnc2)C(=O)CO3)n1 (stereo unspecified)  -72.37%
30. CN1C(=O)C(c2cccnc2)CC12CCN(Cc1nccs1)CC2 (stereo unspecified)  -72.15%
31. Cn1cccc1C(=O)NCc1cn2c(n1)CN(CC1CCOCC1)CC2.O=C(O)C(F)(F)F  -71.57%
32. CCN(C(=O)C1=NN(c2ccccc2)C(=O)CN1)c1ccccc1  -71.25%
33. FC(F)(F)C1CCCn2c(CNCc3ccco3)nnc21 (stereo unspecified)  -67.88%
34. CC(C)CNC(=O)CNc1c(NCc2ccncc2)c(=O)c1=O  -63.87%
35. CCN(CC)C1CCN(C(=O)NCc2c(C)noc2C)CC1  -63.79%
36. CC(C)C(C)NC(=O)Nc1cccc2c1CCN(S(C)(=O)=O)C2 (stereo unspecified)  -62.13%
37. NC(=O)C1CCN(C(=O)NC2CCN(CC3CCCC3)C2)CC1 (stereo unspecified)  -59.5%
38. COCCN1CCC(c2nc3ccc(NC(C)C)cn3n2)CC1.O=C(O)C(F)(F)F  -58.6%
39. Cc1noc(-c2ccnc(N3CCC(CN4CCOCC4)CC3)c2)n1  -57.29%
40. CC(=O)N1CCC2(CC1)c1ncc(-c3ccc(F)cc3)n1CCN2C  -51.39%
41. CC[C@@H]1N(Cc2nccs2)CCC[C@]12CCC(=O)N2CCOC.O=C(O)C(F)(F)F  -51.09%
42. Cc1nc(CN2CCO[C@H]3[C@@H](Oc4ccccn4)CC[C@@H]32)cs1.O=C(O)C(F)(F)F.O=C(O)C(F)(F)F  -51.07%
43. Cc1ccc(N(C)C2CCN(C(=O)CCc3ccco3)CC2)nn1  -48.98%
44. c1cnc(-c2nc(C3CCOC3)no2)cn1 (stereo unspecified)  -46.11%
45. Cn1nc(C(=O)N2CCCC2)c(F)c1NC(=O)Cc1ccccc1  -43.72%
46. CC(C)c1cc(NC(=O)CN2CCC(N3CCCCC3)CC2)on1  -41.68%
47. CN(Cc1ccco1)C[C@H]1OC[C@@H]2CCN(Cc3cccnc3)C[C@@H]21.O=C(O)C(F)(F)F.O=C(O)C(F)(F)F.O=C(O)C(F)(F)F  -41.37%
48. Cc1nc2ccnn2c(C)c1CCC(=O)N1CCN(CCO)CC1  -40.17%
49. CSC(C)(C)CNC(=O)NC1CCN(CC2CC2)C1 (stereo unspecified)  -39.54%
50. O=C(NCCc1ccccn1)C1=NN(c2ccccc2)C(=O)CN1  -38.96%
51. O=C(O)C(F)(F)F.O=C(c1ccco1)N1C[C@H]2CCCN(Cc3ccc(F)cc3)[C@H]2C1  -36.52%
52. CCc1cc(CNC(=O)N(C2CC2)C(C)c2ccco2)on1 (stereo unspecified)  -36.38%
53. CNc1nc2c(s1)C(=O)CN(C(=O)NCCc1ccccc1)C2  -35.41%
54. N#Cc1c(SCCN2CCCCCC2)sc2c(O)cc(O)nc12  -30.34%
55. O=C(c1cn[nH]c1)N1CCC2(CCCN(Cc3ccc(F)c(F)c3)C2)C1 (stereo unspecified)  -30.22%
56. CN1CC2(CCN(c3ncnc4c3CCNC4)CC2)OC1=O  -26.92%
57. Cc1ccc(CNCc2nccn2C)c(OCC2CC2)c1  -19.72%
58. CN(C)CCN1CCC(CNCc2c[nH]nc2C(C)(C)C)CC1  -18.94%
59. O=C(O)C(F)(F)F.O=C(c1ccccn1)N1CCC2(CC1)COC(COCC1CCCC1)C2 (stereo unspecified)  -17.9%
60. COc1ccccc1OCC(=O)NCC(O)(c1cccs1)C1CC1 (stereo unspecified)  -17.87%
61. CN(C)S(=O)(=O)N1C[C@@H]2COC[C@]2(COc2ccccn2)C1.O=C(O)C(F)(F)F  -16.81%
62. Cc1nn(C)c(Cl)c1CN1CCN(c2nccs2)C(C)C1 (stereo unspecified)  -15.39%
63. O=C(NC1CCN(CC2CC2)C1)c1ccc(C(=O)c2cc[nH]c2)cc1 (stereo unspecified)  -13.77%
64. CCc1nc(N2CCC3(CCC(=O)N(Cc4ccncc4)C3)CC2)no1  -12.44%
65. O=C(NC1CCN(CC2CC2)C1)c1ccc(N2CCC(O)CC2)cc1 (stereo unspecified)  -9.255%
66. CN(Cc1ccco1)C[C@H]1OC[C@@H]2CCN(Cc3ccncc3)C[C@@H]21.O=C(O)C(F)(F)F.O=C(O)C(F)(F)F.O=C(O)C(F)(F)F  -2.031%
67. CCn1ncc2c1C(COC)CN(Cc1cnn(C)c1)C2 (stereo unspecified)  -1.77%
68. Cc1nc(N2CCCC2)nc2c1CCN(C(=O)NC(C)C)CC2  3.788%
69. Cc1ccc(C(=O)N2CCN(c3ccnc4ccsc34)CC2)o1  5.694%
70. Cc1ccc2nc(CN3CCCCC3CCN3CCOCC3)cn2c1 (stereo unspecified)  7.984%
71. CN(Cc1ccco1)C[C@H]1OC[C@@H]2CCN(Cc3nccs3)C[C@@H]21  9.527%
72. COCCNc1nc2c(c(NCc3ccncc3)n1)CCNCC2  12.96%
73. Cc1ccc(NCc2cccc3cn[nH]c23)cc1OC1CCOC1 (stereo unspecified)  18.44%
74. Cc1ccc(CN2CCC3(CCCN(Cc4ccc(F)c(F)c4)C3)C2)o1 (stereo unspecified)  25.14%
75. COCc1noc(CNc2nc(C3CCCC3)nc3c2CCNCC3)n1  26.49%
76. Cc1ccc(-c2cnc3n2CCN(C)C32CCN(CC3CC3)CC2)cc1.O=C(O)C(F)(F)F.O=C(O)C(F)(F)F.O=C(O)C(F)(F)F  38.95%
77. CN(C)C(=O)N1CCCC2(CCN(Cc3ccc(Cl)c(F)c3)C2)C1 (stereo unspecified)  40.95%
78. Cc1noc(C)c1CNCC1CCN(CC(O)c2ccccc2)CC1 (stereo unspecified)  41.75%
79. Cc1cccc(N2CC[C@H]3CO[C@H](CN(C)Cc4ccco4)[C@H]3C2)n1  48.83%
80. COCCNc1nc(C2CCCC2)nc2c1CCNCC2  52.24%
81. O=C(NC1CCN(CC2CC2)C1)N1CCC(OC2CCCCC2)CC1 (stereo unspecified)  53.27%
82. Cc1ccc(CNCc2c[nH]nc2C(C)(C)C)c(OC2CCOC2)c1 (stereo unspecified)  54.5%
83. Fc1ccc(CN2CCCC3(CCN(Cc4ncc[nH]4)C3)C2)cc1F (stereo unspecified)  59.25%
84. CCN(Cc1ccco1)C(=O)C1=NN(c2ccccc2)C(=O)CN1  59.42%
85. O=C(NC1CCN(CC2CCCC2)C1)N1CCC(OCC2CC2)CC1 (stereo unspecified)  63.12%
86. OC(CNc1nc(C2CCCC2)nc2c1CCNCC2)C(F)(F)F (stereo unspecified)  63.72%
87. CN(Cc1ccco1)C[C@H]1OC[C@@H]2CCN(Cc3ccccn3)C[C@@H]21.O=C(O)C(F)(F)F.O=C(O)C(F)(F)F.O=C(O)C(F)(F)F  70.31%
88. CN1CCn2c(-c3cccc(F)c3)cnc2C12CCN(CC1CC1)CC2.O=C(O)C(F)(F)F.O=C(O)C(F)(F)F.O=C(O)C(F)(F)F  75.26%
89. Cc1c[nH]c(CN2CCC3(CCCN(Cc4ccc(F)c(F)c4)C3)C2)n1 (stereo unspecified)  79.41%
90. CN1CCn2c(-c3ccccc3)cnc2C12CCN(CC1CC1)CC2.O=C(O)C(F)(F)F.O=C(O)C(F)(F)F.O=C(O)C(F)(F)F  80.28%
91. Cc1nn(C)c(Oc2ccc(Cl)cc2)c1CN1CCC(CN)C1 (stereo unspecified)  92.45%
